TGFb inhibitor: TGF-b pathway inhibition; HepG2 CAGA-GFP TGF-b/SMAD3 reporter, GFP fluorescence, 18 h; TGF-beta stimulated, 500 pg/mL final; Potency, µM (series often up to 46.1 µM), inactives show at the top dose activity, negative = inhibition, hits mostly inhibitors; actives 1.2% (n = 410,000); AID 588855; note: potency is the fitted concentration of half-maximal effect; % is set by controls: 0 for no effect and ±100 for the full control effect; nearly all actives have a fitted effect of over 65% in size
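Smad-responsive CAGA-GFP expression was quantified in HEPG2 cells exposed to compounds and 500 pg/mL final TGF-beta for 18 h at 37 degrees C; unstimulated wells defined full inhibition.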
IL1B secr inh: blocks inflammasome-driven IL-1 beta release | THP-1 LPS/ATP IL-1B secretion, AlphaLISA, 16 h; hits give low values | actives 4.7% (n = 360,000) | AID 743279 | activity change, % at 57.5 µM; in the data active = activity change below about -50%; inconclusive = mostly about -30% to -49%; note: % is set by controls: 0 for no effect and ±100 for the full control effect
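Secreted IL-1B measured by AlphaLISA bead assay after 16 h compound exposure of THP-1 cells; compounds (final up to 57.5 uM) added 1 h before LPS (250 ng/mL) and ATP (1.25 mM) stimulation; lower signal means less secretion.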
ATXN2 expr inh: ATXN2 expression inhibition. Potency, µM (doses to about 57 µM), inactives show at the highest dose activity change, negative = inhibition, usual class: inhibitors. HEK-293 ATXN2-luciferase reporter, luminescence, 24 h. actives 0.72% (n = 360,000); note: potency is the fitted concentration of half-maximal effect; % is set by controls: 0 for no effect and ±100 for the full control effect; nearly all actives have a fitted effect of over 55% in size
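qHTS (up to 57 uM final) was run with 24 h compound exposure of reporter cells at 37 °C. Each well was multiplexed: SteadyGlo luminescence measured ATXN2-luciferase expression after a fluorogenic Gly-Phe-AFC viability readout (25 uM final).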
HepG2 tox: kills HepG2 cells in TGF-b inhibitor counter-screen. HepG2 CAGA-GFP viability, ATP luminescence, 18 h. Potency, µM (titrated, usually from 46.1 µM), inactives show at the highest dose activity change, negative = cytotoxicity, most hits filed as cytotoxic. actives 0.76% (n = 410,000). AID 588856; note: potency is the fitted concentration of half-maximal effect
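CellTiter-Glo luminescence gave cytotoxicity after 18 hours at 37 degrees C. The cells were HepG2 CAGA-GFP in 1% FBS DMEM, stimulated with 500 pg/mL TGF-beta after compound addition. %Activity was normalised to no-cell wells (complete cell-killing) and DMSO (no toxicity), and curves were fitted and classified.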
S2 tox: cell viability loss in ATXN counter-screen; S2 cells (HEK-293 line with an ATXN2-luciferase reporter) viability, CellTiter-Fluor protease fluorescence, 24 h; Potency, µM (doses to about 56.7 µM), hits mostly cytotoxic; actives 0.49% (n = 400,000); AID 651635; note: potency is the fitted concentration of half-maximal effect; nearly all actives have a fitted effect of over 40% in size
The depositor's hits bear a star; i = inactive; u = inconclusive; x = not tested or not shown. Most compounds without a hit are left out; they make up all but 5.7% or so of the library. Unless noted, calls come from the whole dose curve; as a rule, active = well fitted curve in the direction sought with a large enough effect; inconclusive = small, poorly fitted or top-dose-only effect, or another doubt; inactive = no such curve, though single readings can be large; an effect the other way counts as inactive or inconclusive.

SMILES	TGFb inhibitor	IL1B secr inh	ATXN2 expr inh	HepG2 tox	S2 tox
O=C(c1ccc(S(=O)(=O)Cc2cc(F)ccc2F)c([N+](=O)[O-])c1)N1CCOCC1	u	-100*	x	-83%	u
COc1cc(C(=O)Nc2nnc(S(=O)(=O)N(C)c3ccccc3)s2)cc(OC)c1OC	-23%	x	x	-38%	x
Cc1ccc(NC(=O)c2cnc(SCC(=O)N3CCOCC3)n(C)c2=O)cc1	-2%	x	x	-6%	x
Cn1c(=O)c2c(nc(SCC(=O)Nc3ccccc3F)n2Cc2ccccc2F)n(C)c1=O	1%	x	-2%	1%	i
CC(C)c1ccc(S(=O)(=O)N2CCC(n3c(C(F)(F)F)nc4cccnc43)CC2)cc1	-1%	x	-5%	-1%	i
CCOc1ccc(Br)cc1S(=O)(=O)Nc1ccc(C(=O)OCC(=O)N(C)c2ccccc2)cc1	2%	17	-1%	3%	i
COc1ccc(CNCC(O)(c2ccccc2)c2ccc(F)cc2)cc1 (stereo unspecified)	u	-89*	-23%	-43%	i
COc1cc(C2c3cc4c(cc3OC(NNC(N)=S)C2C)OCO4)cc(OC)c1OC (stereo unspecified)	u	u	4%	-23%	u
CCN(CC)CCC(=O)N1c2ccccc2Sc2ccc(Cl)cc21	u	-71*	-3%	-27%	i
Cn1nnnc1Sc1ncnc2scc(-c3ccccc3)c12	u	-104*	u	-27%	u
COc1ccc(N(C)C(=O)Cn2cc(S(=O)(=O)N3CCN(c4ccccc4F)CC3)c3ccccc3c2=O)c(OC)c1	-18%	x	-8%	-1%	i
O=C(NCCCN1CCN(c2ccccc2)CC1)c1ccc2nc(CCc3ccccc3)oc2c1	-16%	x	x	-24%	x
COc1ccc2nccc(/C=C/c3ccc(N(C)C)cc3)c2c1	-16%	x	x	-34%	x
CC1(NC(=O)CC(c2ccccc2)(c2ccccc2)c2ccccc2)CCN(CCCc2ccccc2)C1=O (stereo unspecified)	8.9µM*	-13	-13%	-21%	u
CN(C)CCCN(C(=O)c1ccc2c(c1)CCCC2)c1nc2ccc(Cl)cc2s1	u	-123*	u	-98%	x
c1ccc2c(C3=NNC(=NC4CCCCC4)SC3)c[nH]c2c1	u	-96*	10%	-37%	i
Oc1ccccc1C1C=C(c2ccc3c(c2)OCO3)NC(c2cccc(F)c2)N1 (stereo unspecified)	u	x	x	18µM*	x
CCCn1c(N2CCN(CC(=O)c3c(C)n(C)c4ccccc34)CC2)nc2c1c(=O)[nH]c(=O)n2C	-8%	-69*	-14%	-56%	i
COc1cccc(OC)c1OCCCCN1CCCC1	2%	11	-6%	-3%	i
Cc1ccccc1OCCC(=O)Nc1ccc(F)c(Cl)c1	-5%	-61*	-6%	-5%	i
CC1(C)CC(=O)c2c(C(F)(F)F)nn(-c3ccc(C(N)=O)c(NC4CCC(OC(=O)CN)CC4)c3)c2C1 (stereo unspecified)	x	x	0.22µM*	x	x
O=C(NC(c1ccc2ccccc2n1)c1cccs1)C1CCN(Cc2cccc(C(F)(F)F)c2)CC1 (stereo unspecified)	u	-66*	0%	-33%	u
CC(/C=N/NC(=O)c1nnn(-c2nonc2N)c1CN(C)C)=C\c1ccco1	11%	-1	-9%	-9%	i
O=c1oc2ccccc2c2oc3cc(O)c(O)cc3c12	u	74	-14%	-39%	i
CCOCCc1nn2c(=O)cc(COC(=O)C(CC)c3ccccc3)nc2s1 (stereo unspecified)	-10%	x	1%	-19%	i
SMILES	TGFb inhibitor	IL1B secr inh	ATXN2 expr inh	HepG2 tox	S2 tox
CCC12CC1(C(=O)OC)C(=O)N1CCc3c([nH]c4ccccc34)C12 (stereo unspecified)	-29%	-59*	14%	3%	i
CN(C)CCCN(C(=O)c1ccc(S(=O)(=O)N2CCCCCC2)cc1)c1nc2cc3c(cc2s1)OCO3	u	-12	x	-60%	i
CC(=O)N1CCCN(Cc2cn(-c3cccc(C)c3)nc2-c2cccc(F)c2)CC1	-21%	-23	-13%	-30%	u
COc1cccc(NC(=O)Nc2cc(-c3cn4cccnc4n3)ccc2OC)c1	-7%	x	44%	-11%	u
COc1ccc(CC(N)c2csc(Nc3cc(Oc4ccccc4)ncn3)n2)cc1 (stereo unspecified)	u	x	u	18µM*	u
CCCCC[n+]1ccn(C2=C([O-])c3ccccc3C(=O)/C2=N\S(=O)(=O)c2ccc(Cl)cc2)c1	3.2µM*	107	-24%	3.5µM*	i
C=C1NN(Cc2ccccc2)C(=O)N1c1ccc(OCc2ccccc2)cc1	31%	x	x	1%	x
CCN(C[C@H]1N[C@@](C)(C(=O)OC)[C@H]2C(=O)N(Cc3ccccc3)C(=O)[C@@H]12)C(=O)Nc1ccc(Cl)cc1	0%	109	-12%	-5%	u
O=C(CCn1cnc2onc(-c3ccc(F)cc3)c2c1=O)N1CCN(c2cccc(Cl)c2)CC1	-2%	x	-17%	-21%	u
CCn1nc(-c2ccccc2)c(-c2ccccc2)c(C(=O)Nc2ccccc2C(N)=O)c1=O	-23%	x	x	-16%	x
COc1ccc(CC(=O)N2CC(=O)Nc3ccc(F)cc3C2c2ccccc2)cc1 (stereo unspecified)	-3%	x	-8%	-6%	i
Fc1ccc(Oc2nnnn2-c2ccccc2)cc1	2%	-58*	-14%	-49%	i
O=S(=O)(c1ccc(F)cc1)N1CCN(c2nc(-c3ccccc3)nc3cc(Cl)ccc23)CC1	1%	x	x	-9%	x
CCn1c(=O)c2cc(C(=O)N(C)c3ccccc3F)sc2c2ccccc21	17%	-72*	1%	-23%	u
COc1cc(C(C[N+](=O)[O-])c2c(C)cc3ccccn23)ccc1O (stereo unspecified)	24%	-97*	-13%	8%	u
Cc1ccc2c(=O)c(C(=O)c3ccccc3)cn(CC(=O)NCc3ccccc3)c2n1	u	x	-11%	-1%	i
NC(=O)c1cc(Cc2ccccc2)sc1NC(=O)c1ccco1	-1%	-56*	91%	-4%	i
NC(Cc1ccc(Cl)cc1)c1csc(Nc2cc(Oc3ccccc3)ncn2)n1 (stereo unspecified)	u	-69*	-21%	-114%	x
CC(C)Cc1ccc(C(C)C(=O)Nc2ccc(O)cc2)cc1 (stereo unspecified)	u	3	x	-46%	u
Cc1cccc(CCNC(=O)c2ccc3c(c2)nc2n3CCCCC2)c1	-11%	x	x	-24%	x
COc1ccc2sc(N(CCCN(C)C)C(=O)c3nc4ccccc4s3)nc2c1	-7%	-1	2%	-17%	i
CCOc1ccc(C(=O)C(CN2CCOCC2)c2ccccc2)cc1 (stereo unspecified)	u	-95*	28µM*	-81%	x
CN1c2ccccc2C(C)(C)[C@]12C=Cc1cc(O)ccc1O2	18µM*	37	-14%	-38%	u
COc1ccc(CCNc2nc3cc(OC)c(OC)cc3c3nc(-c4cccnc4)nn23)cc1OC	-13%	x	x	7%	x
Cc1ccc(C)c(-c2ccc(=O)n(Cc3ccc(F)cc3Cl)n2)c1	13µM*	-75*	-20%	-21%	u
N#CC(C#N)=C1C=CC=CN1/C(=C\c1ccccc1)C(=O)c1cccs1	-16%	-18	6%	-18%	i
N#C/C(=C\c1ccc([N+](=O)[O-])cc1)C(=O)NCCCn1ccnc1	-19%	-12	-3%	-7%	i

Compound activity: PubChem BioAssay, National Center for Advancing Translational Sciences (NCATS)
